The text below walks through data of the supplement of paper PMC11732987, “Enantioselective OTUD7B fragment discovery through chemoproteomics screening and high-throughput optimisation” (Communications Chemistry, 2025).

Test in all cases: log2 ratio of Biotin-Ahx-Ub-VS probe labelling (fragment/DMSO); higher = less target engagement (more negative = stronger competition), active = hit call of the paper (q ≤ 0.05, log2 ratio ≤ -1)
Common to all, as to conditions: compound concentration: 200 uM; treatment time: 3 h

Assay [1] has as its target T1, OTUD6B (UniProt Q8N6M0).
T1 sequence (whole entry): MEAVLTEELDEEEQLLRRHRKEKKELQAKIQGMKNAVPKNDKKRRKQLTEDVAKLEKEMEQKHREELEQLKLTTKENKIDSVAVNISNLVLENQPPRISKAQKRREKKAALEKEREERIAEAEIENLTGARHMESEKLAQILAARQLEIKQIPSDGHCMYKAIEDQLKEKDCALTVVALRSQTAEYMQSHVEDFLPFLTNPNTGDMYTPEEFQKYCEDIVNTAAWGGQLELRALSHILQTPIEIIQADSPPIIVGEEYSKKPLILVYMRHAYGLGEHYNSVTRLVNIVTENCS
In short, it runs like this:
(§1)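 Global-median-normalised Spectronaut label-free quantities were compared by unpaired t-test, and values are average log2 ratios of fragment over vehicle. Only proteins with ≥2 unique peptides were used. HEK293T lysate (495 µg per sample) was treated in triplicate with fragment at 200 µM or vehicle for 3 h and then with Biotin-Ahx-Ub-VS at 0.5 µM final for 1 h. Labelled DUBs were then NeutrAvidin-enriched, digested with LysC and trypsin, and run by diaPASEF LC-MS/MS.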

Assay [2] has as its target T2, OTUD7B (UniProt Q6GQQ9).
T2 sequence (whole entry): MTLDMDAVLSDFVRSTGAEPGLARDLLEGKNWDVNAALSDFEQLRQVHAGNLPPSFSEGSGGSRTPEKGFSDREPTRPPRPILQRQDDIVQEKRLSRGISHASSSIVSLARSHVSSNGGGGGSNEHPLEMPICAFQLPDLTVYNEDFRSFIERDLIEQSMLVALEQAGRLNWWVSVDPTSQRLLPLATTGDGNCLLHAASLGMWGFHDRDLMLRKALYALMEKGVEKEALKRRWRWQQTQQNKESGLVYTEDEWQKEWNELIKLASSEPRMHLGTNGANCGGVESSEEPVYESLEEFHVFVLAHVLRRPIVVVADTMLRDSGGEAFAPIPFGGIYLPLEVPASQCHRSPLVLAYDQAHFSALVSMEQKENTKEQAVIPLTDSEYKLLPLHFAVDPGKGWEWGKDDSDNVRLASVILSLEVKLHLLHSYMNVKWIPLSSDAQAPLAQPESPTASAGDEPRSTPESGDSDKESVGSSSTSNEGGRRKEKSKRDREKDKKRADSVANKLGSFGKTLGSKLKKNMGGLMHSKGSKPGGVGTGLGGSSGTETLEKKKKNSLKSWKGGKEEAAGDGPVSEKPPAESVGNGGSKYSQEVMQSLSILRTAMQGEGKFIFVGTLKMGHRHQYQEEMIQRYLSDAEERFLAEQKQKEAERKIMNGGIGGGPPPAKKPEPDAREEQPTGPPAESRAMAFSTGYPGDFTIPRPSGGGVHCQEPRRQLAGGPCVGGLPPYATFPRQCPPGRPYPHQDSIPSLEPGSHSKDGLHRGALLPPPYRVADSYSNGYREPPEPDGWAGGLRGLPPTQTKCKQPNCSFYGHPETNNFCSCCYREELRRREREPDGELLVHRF
In short, it runs like this:
as §1

Assay [3] has as its target PRPF8 (UniProt Q6P2Q9). In short, it runs like this: as §1
For assay [4], the target named is T3, PSMD7 (UniProt P51665).
T3 sequence (whole entry): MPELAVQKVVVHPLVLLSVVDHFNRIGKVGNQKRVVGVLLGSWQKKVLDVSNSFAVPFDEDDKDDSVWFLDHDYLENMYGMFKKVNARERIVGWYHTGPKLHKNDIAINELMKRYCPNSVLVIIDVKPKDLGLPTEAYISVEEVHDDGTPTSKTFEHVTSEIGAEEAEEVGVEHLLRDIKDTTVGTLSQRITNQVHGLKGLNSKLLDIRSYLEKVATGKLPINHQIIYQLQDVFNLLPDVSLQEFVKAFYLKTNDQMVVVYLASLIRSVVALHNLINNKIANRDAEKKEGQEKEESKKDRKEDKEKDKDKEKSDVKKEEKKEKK
In short, it runs like this:
as §1

Assay [5] has as its target UCHL1 (UniProt P09936). In short, it runs like this: as §1
Assay [6] deals with T4, UCHL3 (UniProt P15374).
T4 sequence (whole entry): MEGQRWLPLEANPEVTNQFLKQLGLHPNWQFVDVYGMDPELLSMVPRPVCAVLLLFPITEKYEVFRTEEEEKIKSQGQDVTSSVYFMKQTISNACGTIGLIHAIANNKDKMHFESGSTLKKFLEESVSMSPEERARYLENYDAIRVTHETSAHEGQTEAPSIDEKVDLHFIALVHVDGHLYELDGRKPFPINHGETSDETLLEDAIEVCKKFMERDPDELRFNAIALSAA
In short, it runs like this: as §1

The target of assay [7] is T5, UCHL5 (UniProt Q9Y5K5).
T5 sequence (whole entry): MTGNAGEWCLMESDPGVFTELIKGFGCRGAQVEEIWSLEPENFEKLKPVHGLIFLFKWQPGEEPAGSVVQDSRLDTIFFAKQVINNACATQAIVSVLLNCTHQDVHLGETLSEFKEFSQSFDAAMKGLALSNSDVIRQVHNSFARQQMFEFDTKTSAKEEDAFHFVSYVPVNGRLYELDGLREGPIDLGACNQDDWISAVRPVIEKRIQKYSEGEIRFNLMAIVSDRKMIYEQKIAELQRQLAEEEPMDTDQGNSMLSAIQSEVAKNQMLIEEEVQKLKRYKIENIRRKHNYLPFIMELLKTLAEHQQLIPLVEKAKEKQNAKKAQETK
In short, it runs like this: as §1

For assay [8], the target named is USP10 (UniProt Q14694). In short, it runs like this: as §1
USP10, sequence (Q14694 whole entry): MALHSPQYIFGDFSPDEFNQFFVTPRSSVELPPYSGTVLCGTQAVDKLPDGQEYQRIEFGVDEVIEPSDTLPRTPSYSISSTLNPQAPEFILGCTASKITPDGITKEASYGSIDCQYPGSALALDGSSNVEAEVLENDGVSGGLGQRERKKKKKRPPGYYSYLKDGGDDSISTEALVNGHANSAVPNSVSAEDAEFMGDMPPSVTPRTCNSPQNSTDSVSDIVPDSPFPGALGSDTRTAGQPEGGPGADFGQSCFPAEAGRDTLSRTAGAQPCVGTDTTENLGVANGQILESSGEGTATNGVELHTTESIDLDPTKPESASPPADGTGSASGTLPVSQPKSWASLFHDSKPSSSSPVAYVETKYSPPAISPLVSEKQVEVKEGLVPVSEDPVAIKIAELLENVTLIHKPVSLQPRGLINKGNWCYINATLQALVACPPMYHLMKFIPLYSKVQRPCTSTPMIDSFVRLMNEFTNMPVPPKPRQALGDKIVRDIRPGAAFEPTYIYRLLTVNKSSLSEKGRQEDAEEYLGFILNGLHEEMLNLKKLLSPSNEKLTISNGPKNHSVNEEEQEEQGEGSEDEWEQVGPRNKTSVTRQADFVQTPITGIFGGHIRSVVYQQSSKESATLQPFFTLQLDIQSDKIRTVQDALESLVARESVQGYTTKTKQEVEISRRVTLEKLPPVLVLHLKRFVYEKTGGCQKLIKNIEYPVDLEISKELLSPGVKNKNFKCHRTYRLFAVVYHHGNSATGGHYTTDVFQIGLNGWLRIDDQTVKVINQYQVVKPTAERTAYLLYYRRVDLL
Assay [9] deals with T6, USP15 (UniProt Q9Y4E8).
T6 sequence (whole entry): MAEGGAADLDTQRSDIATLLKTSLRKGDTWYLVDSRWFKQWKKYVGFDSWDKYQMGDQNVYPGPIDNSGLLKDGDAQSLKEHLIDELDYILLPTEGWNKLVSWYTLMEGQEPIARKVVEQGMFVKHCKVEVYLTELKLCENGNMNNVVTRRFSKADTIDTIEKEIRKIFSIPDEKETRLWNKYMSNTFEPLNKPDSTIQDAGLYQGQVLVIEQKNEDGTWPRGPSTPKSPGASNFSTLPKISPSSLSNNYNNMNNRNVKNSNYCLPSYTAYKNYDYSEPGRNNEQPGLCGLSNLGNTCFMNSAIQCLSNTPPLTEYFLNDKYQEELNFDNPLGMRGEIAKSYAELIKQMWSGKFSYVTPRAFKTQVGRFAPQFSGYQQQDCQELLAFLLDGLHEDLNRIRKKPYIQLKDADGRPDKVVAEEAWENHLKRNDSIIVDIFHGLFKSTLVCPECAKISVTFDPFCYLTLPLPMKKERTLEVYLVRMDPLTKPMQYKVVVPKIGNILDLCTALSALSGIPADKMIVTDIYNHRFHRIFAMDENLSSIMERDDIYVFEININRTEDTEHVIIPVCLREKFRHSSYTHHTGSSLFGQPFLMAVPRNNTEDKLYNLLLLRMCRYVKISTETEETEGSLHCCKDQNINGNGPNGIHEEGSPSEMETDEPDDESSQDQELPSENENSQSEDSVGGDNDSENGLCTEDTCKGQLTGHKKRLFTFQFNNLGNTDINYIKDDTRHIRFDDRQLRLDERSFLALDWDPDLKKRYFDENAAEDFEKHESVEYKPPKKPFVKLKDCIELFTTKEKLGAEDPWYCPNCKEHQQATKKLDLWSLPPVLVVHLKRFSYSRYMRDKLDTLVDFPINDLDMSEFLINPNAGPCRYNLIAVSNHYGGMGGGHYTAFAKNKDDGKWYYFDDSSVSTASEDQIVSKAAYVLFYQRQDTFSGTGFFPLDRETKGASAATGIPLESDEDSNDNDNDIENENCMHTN
In short, it runs like this:
as §1

Unmarked numbers belong to inactive results.

UCHL1, sequence (P09936 whole entry, looked up): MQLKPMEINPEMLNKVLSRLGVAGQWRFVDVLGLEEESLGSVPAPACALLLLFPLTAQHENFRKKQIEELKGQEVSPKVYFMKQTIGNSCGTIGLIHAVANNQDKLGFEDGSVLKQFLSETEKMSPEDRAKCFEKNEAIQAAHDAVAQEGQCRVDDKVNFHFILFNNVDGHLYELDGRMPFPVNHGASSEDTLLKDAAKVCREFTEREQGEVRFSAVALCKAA

With `O=C(CCl)N1CCOC(CCc2ccccc2)C1` (centres undefined), the “log2 ratio of Biotin-Ahx-Ub-VS probe labelling” value in assay [1] was -0.215; in assay [2] it was -0.71; in [3] it was -0.0352; in assay [4] it was -0.432; in assay [5], -1.46 (active); in assay [6] it was -0.025. Further, the “log2 ratio of Biotin-Ahx-Ub-VS probe labelling” value in assay [7] is -0.22; in assay [8], -0.258; in assay [9], -0.374.
